# Source: publication PMC7862700, “An all-to-all approach to the identification of sequence-specific readers for epigenetic DNA modifications on cytosine”
# Experiments:
# Assay in all cases: DAPPL (digital affinity profiling via proximity ligation, sequencing); 10 mM Tris-HCl pH 7.5, 50 mM NaCl, 1 mM DTT, 4% glycerol, room temperature, 30 min; GST-TFs on glutathione beads, 16-mer random dsDNA library, 0.1% formaldehyde crosslink after washing; high values mean tight binding
# Conditions in all cases: protein: recombinant; tags: N-terminal GST; dsDNA, one strand shown
# ETV2 = target: T1, ETV2 (Homo sapiens, UniProt O00321 1-342)
# T1 sequence: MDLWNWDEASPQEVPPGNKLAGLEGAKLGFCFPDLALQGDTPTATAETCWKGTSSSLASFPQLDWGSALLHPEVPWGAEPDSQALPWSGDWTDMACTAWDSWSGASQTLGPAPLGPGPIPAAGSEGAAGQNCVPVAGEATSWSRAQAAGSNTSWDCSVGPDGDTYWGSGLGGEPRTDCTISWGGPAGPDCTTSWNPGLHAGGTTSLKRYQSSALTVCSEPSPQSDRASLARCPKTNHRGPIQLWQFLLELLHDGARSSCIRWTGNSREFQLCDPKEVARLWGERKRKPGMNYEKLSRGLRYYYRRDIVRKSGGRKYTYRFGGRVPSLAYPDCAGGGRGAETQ
# Procedure, shortened: (§1)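 Sequencing on an Illumina NextSeq500 followed washing, crosslinking with 0.1% formaldehyde, proximity ligation (BsaI/T4 ligase, 1 h, 37 °C) and PCR amplification of pools that had been incubated for 30 min at room temperature with 200 nmole of a random double-stranded 16-mer DNA library in Tris/NaCl/DTT/glycerol buffer. Each pool held DNA-barcoded human transcription factors, expressed in yeast as GST fusions and captured on glutathione beads, plus a tag-only sample. Binding signal is a hexamer's read frequency for a factor divided by its frequency in the tag-only sample.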
# EHF = target: T2, EHF (Homo sapiens, UniProt Q9NZC4 1-300)
# T2 sequence: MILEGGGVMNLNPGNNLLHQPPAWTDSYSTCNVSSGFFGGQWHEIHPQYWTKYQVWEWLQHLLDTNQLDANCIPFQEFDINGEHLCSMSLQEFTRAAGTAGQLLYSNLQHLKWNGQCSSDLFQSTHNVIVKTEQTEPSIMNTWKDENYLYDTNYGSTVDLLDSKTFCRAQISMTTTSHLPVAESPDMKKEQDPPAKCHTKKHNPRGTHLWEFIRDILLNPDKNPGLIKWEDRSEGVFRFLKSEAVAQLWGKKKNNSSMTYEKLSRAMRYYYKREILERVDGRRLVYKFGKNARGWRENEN
# Procedure, shortened: as §1
# SPI1 = SPI1 (Homo sapiens, UniProt P17947 1-270)
# Procedure, shortened: as §1
# ELK4 = target: T3, ELK4 (Homo sapiens, UniProt P28324-2 1-405)
# T3 sequence: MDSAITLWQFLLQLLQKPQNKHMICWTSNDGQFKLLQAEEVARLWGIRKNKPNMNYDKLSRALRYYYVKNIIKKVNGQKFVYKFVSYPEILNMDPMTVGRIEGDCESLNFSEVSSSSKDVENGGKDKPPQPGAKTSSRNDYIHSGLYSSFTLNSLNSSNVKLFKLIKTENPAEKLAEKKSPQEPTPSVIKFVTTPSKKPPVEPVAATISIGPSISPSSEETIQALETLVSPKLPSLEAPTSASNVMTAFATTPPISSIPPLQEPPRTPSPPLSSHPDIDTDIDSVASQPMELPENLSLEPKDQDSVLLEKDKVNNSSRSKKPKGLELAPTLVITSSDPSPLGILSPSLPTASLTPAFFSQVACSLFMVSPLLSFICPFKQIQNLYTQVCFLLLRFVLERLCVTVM
# Procedure, shortened: as §1
# ETV7 = target: T4, ETV7 (Homo sapiens, UniProt Q9Y603 1-341)
# T4 sequence: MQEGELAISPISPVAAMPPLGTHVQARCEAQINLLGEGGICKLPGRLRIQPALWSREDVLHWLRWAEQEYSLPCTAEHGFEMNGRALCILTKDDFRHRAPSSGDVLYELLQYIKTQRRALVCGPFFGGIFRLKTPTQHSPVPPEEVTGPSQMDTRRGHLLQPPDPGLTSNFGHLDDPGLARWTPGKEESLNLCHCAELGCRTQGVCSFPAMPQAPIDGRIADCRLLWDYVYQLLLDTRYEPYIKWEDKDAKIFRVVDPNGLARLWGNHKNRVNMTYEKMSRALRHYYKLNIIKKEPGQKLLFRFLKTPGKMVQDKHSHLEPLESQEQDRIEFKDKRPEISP
# Procedure, shortened: as §1
# ETV3L = target: T5, ETV3L (Homo sapiens, UniProt Q6ZN32 1-361)
# T5 sequence: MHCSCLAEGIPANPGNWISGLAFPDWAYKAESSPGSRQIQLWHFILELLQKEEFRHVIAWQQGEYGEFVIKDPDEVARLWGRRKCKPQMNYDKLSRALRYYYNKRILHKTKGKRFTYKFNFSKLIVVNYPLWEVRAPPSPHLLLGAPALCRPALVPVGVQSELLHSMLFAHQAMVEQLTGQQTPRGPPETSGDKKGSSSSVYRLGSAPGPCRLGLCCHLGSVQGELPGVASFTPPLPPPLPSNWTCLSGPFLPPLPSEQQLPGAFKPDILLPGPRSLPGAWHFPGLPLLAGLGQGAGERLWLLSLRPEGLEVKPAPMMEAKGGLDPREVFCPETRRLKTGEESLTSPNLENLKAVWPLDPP
# Procedure, shortened: as §1
# ELK1 = target: T6, ELK1 (Homo sapiens, UniProt P19419 1-428)
# T6 sequence: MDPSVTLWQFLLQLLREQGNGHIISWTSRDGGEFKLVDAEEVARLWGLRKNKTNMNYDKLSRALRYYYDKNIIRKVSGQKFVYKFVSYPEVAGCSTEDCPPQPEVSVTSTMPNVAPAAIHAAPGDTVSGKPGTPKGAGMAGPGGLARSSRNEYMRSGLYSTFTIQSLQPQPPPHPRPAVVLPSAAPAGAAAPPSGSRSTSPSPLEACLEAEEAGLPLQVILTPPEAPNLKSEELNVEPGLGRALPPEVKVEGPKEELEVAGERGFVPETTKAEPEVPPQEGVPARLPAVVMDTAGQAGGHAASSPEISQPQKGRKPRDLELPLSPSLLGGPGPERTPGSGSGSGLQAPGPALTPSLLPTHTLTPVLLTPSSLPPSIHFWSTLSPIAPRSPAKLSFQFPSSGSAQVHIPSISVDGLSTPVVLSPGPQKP
# Procedure, shortened: as §1
# GABPA = target: T7, GABPA (Homo sapiens, UniProt Q06546 1-454)
# T7 sequence: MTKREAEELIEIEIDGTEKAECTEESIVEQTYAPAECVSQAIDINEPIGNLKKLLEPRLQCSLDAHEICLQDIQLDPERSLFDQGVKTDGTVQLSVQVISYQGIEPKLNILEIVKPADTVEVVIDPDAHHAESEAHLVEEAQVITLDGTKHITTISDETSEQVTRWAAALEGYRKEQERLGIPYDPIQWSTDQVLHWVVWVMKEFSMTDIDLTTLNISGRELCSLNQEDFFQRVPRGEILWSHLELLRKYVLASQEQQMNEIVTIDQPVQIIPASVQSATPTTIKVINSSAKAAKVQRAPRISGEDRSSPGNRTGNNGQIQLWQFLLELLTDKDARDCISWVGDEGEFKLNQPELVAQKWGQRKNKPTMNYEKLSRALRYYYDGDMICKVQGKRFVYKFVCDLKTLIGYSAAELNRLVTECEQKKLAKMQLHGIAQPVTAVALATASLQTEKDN
# Procedure, shortened: as §1
# ELF3 = target: T8, ELF3 (Homo sapiens, UniProt P78545 1-371)
# T8 sequence: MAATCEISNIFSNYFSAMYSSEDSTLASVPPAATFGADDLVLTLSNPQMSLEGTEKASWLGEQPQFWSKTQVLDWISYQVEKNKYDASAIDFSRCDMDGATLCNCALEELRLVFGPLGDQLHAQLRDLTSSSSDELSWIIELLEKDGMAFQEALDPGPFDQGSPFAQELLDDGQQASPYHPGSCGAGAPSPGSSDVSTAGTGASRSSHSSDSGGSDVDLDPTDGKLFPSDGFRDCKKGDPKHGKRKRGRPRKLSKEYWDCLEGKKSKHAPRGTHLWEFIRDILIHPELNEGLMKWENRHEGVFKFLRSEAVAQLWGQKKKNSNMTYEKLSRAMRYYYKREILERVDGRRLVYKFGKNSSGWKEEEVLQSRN
# Procedure, shortened: as §1
# ERG = target: T9, ERG (Homo sapiens, UniProt P11308 1-479)
# T9 sequence: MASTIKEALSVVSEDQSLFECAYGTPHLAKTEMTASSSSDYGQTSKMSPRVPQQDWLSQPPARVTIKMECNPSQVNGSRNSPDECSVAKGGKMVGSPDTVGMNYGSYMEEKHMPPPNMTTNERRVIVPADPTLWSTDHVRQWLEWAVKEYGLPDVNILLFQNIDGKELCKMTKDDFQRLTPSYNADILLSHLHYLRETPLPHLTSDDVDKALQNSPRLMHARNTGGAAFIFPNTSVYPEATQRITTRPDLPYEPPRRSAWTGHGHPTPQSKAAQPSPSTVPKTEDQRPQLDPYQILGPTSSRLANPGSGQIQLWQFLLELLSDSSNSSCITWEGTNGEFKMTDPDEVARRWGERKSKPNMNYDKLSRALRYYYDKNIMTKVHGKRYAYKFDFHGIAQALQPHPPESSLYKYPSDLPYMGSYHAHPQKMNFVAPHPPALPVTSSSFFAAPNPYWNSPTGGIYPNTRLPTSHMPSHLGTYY
# Procedure, shortened: as §1
# SPIB = SPIB (Homo sapiens, UniProt Q01892 1-262)
# Procedure, shortened: as §1
# SPDEF = target: T10, SPDEF (Homo sapiens, UniProt O95238 1-335)
# T10 sequence: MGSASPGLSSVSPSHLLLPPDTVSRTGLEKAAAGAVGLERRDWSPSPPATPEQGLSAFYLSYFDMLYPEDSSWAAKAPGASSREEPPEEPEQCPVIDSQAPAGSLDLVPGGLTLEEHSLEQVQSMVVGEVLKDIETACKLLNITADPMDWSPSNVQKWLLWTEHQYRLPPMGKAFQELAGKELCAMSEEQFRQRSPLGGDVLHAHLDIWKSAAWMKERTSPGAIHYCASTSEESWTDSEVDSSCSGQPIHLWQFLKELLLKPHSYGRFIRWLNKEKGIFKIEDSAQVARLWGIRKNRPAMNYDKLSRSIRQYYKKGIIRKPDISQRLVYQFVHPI
# Procedure, shortened: as §1
# ELF5 = target: T11, ELF5 (Homo sapiens, UniProt Q9UKW6-2 1-255)
# T11 sequence: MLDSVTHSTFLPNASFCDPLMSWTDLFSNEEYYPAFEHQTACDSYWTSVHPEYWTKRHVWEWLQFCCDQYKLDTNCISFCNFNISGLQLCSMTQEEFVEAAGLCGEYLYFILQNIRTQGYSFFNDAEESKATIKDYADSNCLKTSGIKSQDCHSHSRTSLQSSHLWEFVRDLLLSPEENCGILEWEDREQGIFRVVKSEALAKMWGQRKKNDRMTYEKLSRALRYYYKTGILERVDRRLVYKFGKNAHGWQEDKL
# Procedure, shortened: as §1
# SPIB, sequence (Q01892 whole entry): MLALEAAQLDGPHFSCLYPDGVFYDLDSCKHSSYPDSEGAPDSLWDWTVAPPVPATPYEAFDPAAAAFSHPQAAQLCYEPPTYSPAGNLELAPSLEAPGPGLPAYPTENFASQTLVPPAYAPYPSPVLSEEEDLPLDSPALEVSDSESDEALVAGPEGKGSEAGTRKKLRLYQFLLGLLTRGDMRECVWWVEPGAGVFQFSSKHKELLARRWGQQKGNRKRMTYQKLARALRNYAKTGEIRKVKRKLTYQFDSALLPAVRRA
sequence,measurement,setting,value
GACCGA,binding signal,ETV2,"1.04 fold enrichment (6-mer frequency, TF over GST control)"
GGCTGC,binding signal,EHF,"1.02 fold enrichment (6-mer frequency, TF over GST control)"
same,binding signal,SPI1,"1.01 fold enrichment (6-mer frequency, TF over GST control)"
same,binding signal,ELK4,"1 fold enrichment (6-mer frequency, TF over GST control)"
same,binding signal,ETV7,"1.14 fold enrichment (6-mer frequency, TF over GST control)"
GGCCTG,binding signal,ELK4,"1.08 fold enrichment (6-mer frequency, TF over GST control)"
same,binding signal,ETV2,"1.06 fold enrichment (6-mer frequency, TF over GST control)"
same,binding signal,ETV3L,"1.04 fold enrichment (6-mer frequency, TF over GST control)"
same,binding signal,ETV7,"1.03 fold enrichment (6-mer frequency, TF over GST control)"
AGATGT,binding signal,ELK1,"1 fold enrichment (6-mer frequency, TF over GST control)"
same,binding signal,GABPA,"1.01 fold enrichment (6-mer frequency, TF over GST control)"
same,binding signal,ELF3,"1.04 fold enrichment (6-mer frequency, TF over GST control)"
same,binding signal,ETV3L,"1 fold enrichment (6-mer frequency, TF over GST control)"
same,binding signal,ETV7,"1.04 fold enrichment (6-mer frequency, TF over GST control)"
GATCCG,binding signal,ELK1,"1.01 fold enrichment (6-mer frequency, TF over GST control)"
same,binding signal,ERG,"1.04 fold enrichment (6-mer frequency, TF over GST control)"
same,binding signal,SPIB,"1.05 fold enrichment (6-mer frequency, TF over GST control)"
same,binding signal,ELK4,"1 fold enrichment (6-mer frequency, TF over GST control)"
same,binding signal,SPDEF,"1.65 fold enrichment (6-mer frequency, TF over GST control)"
same,binding signal,ELF5,"1.02 fold enrichment (6-mer frequency, TF over GST control)"
